Laboratory results reported in the supplement of paper PMC10849652.
About 7,900 targets were measured; listed, in parts, are those with a hit and a random draw of the rest. About 0.6% of all pairs of compound and target were hits.

Assays:
Assay in all cases: log2 fold change, soluble protein after heating vs DMSO (PISA); higher = thermal stabilisation; K562 cells, 10 uM, 30 min; active = over 0.2 and 3.5 SD of the protein, either way, in both replicates (recomputed)
[1] = compound: CS(=O)(=O)c1ccc(-c2cnc(N)c(C(=O)Nc3ccccc3)n2)cc1
Summary of the method: (§1)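 K562 cells at 2×10^6 cells/mL were treated for 30 min with 10 μM compound, and aliquots were heated for 3 min over 48°C-58°C before pooling. Extraction used PBS with 0.5% NP-40 at 4°C, and soluble protein was the supernatant after 21,000xg for 90 min, measured by TMTpro 16plex LC-MS/MS with channel sums equalised. Thermal stability values, relative to control samples and from duplicates, are log2 fold changes.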

crizotinib = compound: C[C@@H](Oc1cc(-c2cnn(C3CCNCC3)c2)cnc1N)c1c(Cl)ccc(F)c1Cl [crizotinib]
Summary of the method: as §1

[2] = compound: C[C@@H]1COCCN1C2=NC(=NC(=C2)C3(CC3)S(=O)(=O)C)C4=C5C=CNC5=CC=C4
Summary of the method: as §1

[3] = compound: C[C@H](C1=CC=C(C=C1)C(=O)NC2=C3C=CNC3=NC=C2)N
Summary of the method: as §1

duvelisib = compound: C[C@H](Nc1ncnc2nc[nH]c12)c1cc2cccc(Cl)c2c(=O)n1-c1ccccc1 [duvelisib]
Summary of the method: as §1

gandotinib = compound: Cc1cc(Nc2cc(CN3CCOCC3)c3nc(C)c(Cc4ccc(Cl)cc4F)n3n2)n[nH]1 [gandotinib]
Summary of the method: as §1

tozasertib = compound: Cc1cc(Nc2cc(N3CCN(C)CC3)nc(Sc3ccc(NC(=O)C4CC4)cc3)n2)n[nH]1 [tozasertib]
Summary of the method: as §1

[4] = compound: Cc1cc(SCc2sc(-c3ccc(C(F)(F)F)cc3)nc2C)ccc1OCC(=O)O
Summary of the method: as §1

doramapimod = compound: Cc1ccc(-n2nc(C(C)(C)C)cc2NC(=O)Nc2ccc(OCCN3CCOCC3)c3ccccc23)cc1 [doramapimod]
Summary of the method: as §1

ispinesib = compound: Cc1ccc(C(=O)N(CCCN)[C@@H](c2nc3cc(Cl)ccc3c(=O)n2Cc2ccccc2)C(C)C)cc1 [ispinesib]
Summary of the method: as §1

bafetinib = compound: Cc1ccc(NC(=O)c2ccc(CN3CC[C@H](N(C)C)C3)c(C(F)(F)F)c2)cc1Nc1nccc(-c2cncnc2)n1 [bafetinib]
Summary of the method: as §1

[5] = compound: Cc1cccc(CC(=O)N2CCc3c2ccc(-c2cn(C)c4ncnc(N)c24)c3F)n1
Summary of the method: as §1

nilotinib = compound: Cc1cn(-c2cc(NC(=O)c3ccc(C)c(Nc4nccc(-c5cccnc5)n4)c3)cc(C(F)(F)F)c2)cn1 [nilotinib]
Summary of the method: as §1

[6] = compound: Cc1nc(Nc2n[nH]c3c2CN(C(=O)N[C@H](CN(C)C)c2ccccc2)C3(C)C)c2sccc2n1
Summary of the method: as §1

dasatinib = compound: Cc1nc(Nc2ncc(C(=O)Nc3c(C)cccc3Cl)s2)cc(N2CCN(CCO)CC2)n1 [dasatinib]
Summary of the method: as §1

[7] = compound: Cc1ncc(-c2ccnc(Nc3ccc(S(C)(=O)=O)cc3)n2)n1C(C)C
Summary of the method: as §1

[8] = compound: Cn1cc(-c2ccc3c(c2)CCN3C(=O)Cc2cccc(C(F)(F)F)c2)c2c(N)ncnc21
Summary of the method: as §1

[9] = compound: Cn1cc(-c2ccc3nnc(C(F)(F)c4ccc5ncccc5c4)n3n2)cn1
Summary of the method: as §1

tipifarnib = compound: Cn1cncc1[C@@](N)(c1ccc(Cl)cc1)c1ccc2c(c1)c(-c1cccc(Cl)c1)cc(=O)n2C [tipifarnib]
Summary of the method: as §1

mubritinib = compound: FC(F)(F)c1ccc(/C=C/c2nc(COc3ccc(CCCCn4ccnn4)cc3)co2)cc1 [mubritinib]
Summary of the method: as §1

Measured: log2 fold change

FANCD2 isoform 1 (UniProt Q9BXW9)
inactive: [1] -0.056 | crizotinib -0.052 | [2] 0.127 | [3] -0.014 | duvelisib -0.014 | gandotinib -0.135 | tozasertib 0.003 | [4] 0.034 | doramapimod 0.004 | ispinesib -0.096 | bafetinib -0.06 | [5] -0.014 | nilotinib -0.145 | [6] 0.15 | dasatinib -0.167 | [7] -0.119 | [8] 0.126 | [9] 0.1 | tipifarnib -0.024 | mubritinib 0.052

GIGYF2 (UniProt Q6Y7W6)
UniProt Q6Y7W6, sequence (Q6Y7W6 whole entry, looked up): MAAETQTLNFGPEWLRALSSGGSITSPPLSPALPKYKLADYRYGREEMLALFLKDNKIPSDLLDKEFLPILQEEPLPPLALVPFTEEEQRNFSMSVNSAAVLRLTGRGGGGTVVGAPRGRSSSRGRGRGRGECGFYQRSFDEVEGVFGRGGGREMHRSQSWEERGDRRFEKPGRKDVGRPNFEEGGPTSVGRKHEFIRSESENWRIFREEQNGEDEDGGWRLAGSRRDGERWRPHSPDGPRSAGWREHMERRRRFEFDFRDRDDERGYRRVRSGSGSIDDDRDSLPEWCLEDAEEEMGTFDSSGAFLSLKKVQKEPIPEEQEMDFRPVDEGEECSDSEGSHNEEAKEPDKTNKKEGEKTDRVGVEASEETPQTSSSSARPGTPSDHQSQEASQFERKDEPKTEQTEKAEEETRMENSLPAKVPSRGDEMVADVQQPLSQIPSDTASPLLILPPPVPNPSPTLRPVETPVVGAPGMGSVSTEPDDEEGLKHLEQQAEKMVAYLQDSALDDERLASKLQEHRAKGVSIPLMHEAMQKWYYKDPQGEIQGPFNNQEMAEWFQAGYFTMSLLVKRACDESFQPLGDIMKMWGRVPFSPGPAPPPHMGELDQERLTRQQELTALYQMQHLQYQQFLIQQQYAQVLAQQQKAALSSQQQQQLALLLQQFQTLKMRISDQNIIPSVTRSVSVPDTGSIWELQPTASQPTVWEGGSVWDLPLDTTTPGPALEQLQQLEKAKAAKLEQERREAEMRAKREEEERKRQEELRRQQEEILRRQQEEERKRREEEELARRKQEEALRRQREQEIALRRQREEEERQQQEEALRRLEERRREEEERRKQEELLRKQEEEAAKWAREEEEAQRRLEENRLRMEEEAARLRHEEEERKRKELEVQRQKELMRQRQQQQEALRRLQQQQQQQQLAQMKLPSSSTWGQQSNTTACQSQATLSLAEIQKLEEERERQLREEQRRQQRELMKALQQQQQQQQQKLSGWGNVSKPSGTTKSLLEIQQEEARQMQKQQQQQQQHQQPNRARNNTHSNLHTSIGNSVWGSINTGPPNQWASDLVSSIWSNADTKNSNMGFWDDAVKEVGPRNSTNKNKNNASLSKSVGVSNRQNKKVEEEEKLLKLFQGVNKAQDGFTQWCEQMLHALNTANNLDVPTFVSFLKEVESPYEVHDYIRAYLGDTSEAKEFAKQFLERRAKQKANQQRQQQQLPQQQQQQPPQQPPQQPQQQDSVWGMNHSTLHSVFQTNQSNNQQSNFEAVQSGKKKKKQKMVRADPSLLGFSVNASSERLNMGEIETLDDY
inactive: [1] 0.005 | crizotinib -0.084 | [2] 0.083 | [3] 0 | duvelisib 0.006 | gandotinib -0.03 | tozasertib -0.012 | [4] 0.114 | doramapimod -0.028 | ispinesib -0.179 | bafetinib -0.076 | [5] 0.045 | nilotinib -0.161 | [6] -0.105 | dasatinib -0.22 | [7] -0.023 | [8] 0.054 | [9] -0.025 | tipifarnib -0.119 | mubritinib -0.03

HNRNPUL1 (UniProt Q9BUJ2)
UniProt Q9BUJ2, sequence (Q9BUJ2 whole entry, looked up): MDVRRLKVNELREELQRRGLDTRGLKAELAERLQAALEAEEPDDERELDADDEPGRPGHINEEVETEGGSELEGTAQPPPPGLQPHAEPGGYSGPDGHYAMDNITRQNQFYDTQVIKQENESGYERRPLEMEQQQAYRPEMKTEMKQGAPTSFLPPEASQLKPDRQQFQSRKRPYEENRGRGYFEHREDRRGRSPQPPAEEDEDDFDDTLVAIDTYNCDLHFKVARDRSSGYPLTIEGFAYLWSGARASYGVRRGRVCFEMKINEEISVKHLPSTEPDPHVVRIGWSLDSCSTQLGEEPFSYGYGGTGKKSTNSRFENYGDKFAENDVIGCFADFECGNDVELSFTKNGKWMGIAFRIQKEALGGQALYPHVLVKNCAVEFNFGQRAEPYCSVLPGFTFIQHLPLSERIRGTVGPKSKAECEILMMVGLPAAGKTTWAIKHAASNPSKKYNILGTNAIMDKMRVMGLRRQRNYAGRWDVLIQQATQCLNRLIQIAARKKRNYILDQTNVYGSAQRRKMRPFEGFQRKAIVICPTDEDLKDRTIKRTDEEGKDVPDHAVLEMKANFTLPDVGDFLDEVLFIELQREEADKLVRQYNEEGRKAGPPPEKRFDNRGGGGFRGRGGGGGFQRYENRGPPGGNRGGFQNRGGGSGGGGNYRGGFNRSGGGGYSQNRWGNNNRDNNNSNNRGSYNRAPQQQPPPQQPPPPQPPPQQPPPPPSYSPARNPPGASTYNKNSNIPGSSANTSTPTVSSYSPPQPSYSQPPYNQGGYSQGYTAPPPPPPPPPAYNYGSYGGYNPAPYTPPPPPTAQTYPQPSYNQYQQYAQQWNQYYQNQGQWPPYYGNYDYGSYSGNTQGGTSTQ
active: mubritinib -0.231
inactive: [1] 0.007 | crizotinib -0.023 | [2] -0.016 | [3] 0.147 | duvelisib -0.036 | gandotinib 0.049 | tozasertib 0.039 | [4] 0.085 | doramapimod -0.025 | ispinesib -0.019 | bafetinib -0.011 | [5] -0.069 | nilotinib -0.032 | [6] -0.008 | dasatinib -0.061 | [7] 0.041 | [8] -0.03 | [9] -0.007 | tipifarnib 0.059

HP1BP3 (UniProt Q5SSJ5)
inactive: [1] 0.002 | crizotinib -0.121 | [2] -0.013 | [3] 0.163 | duvelisib -0.097 | gandotinib 0.039 | tozasertib -0.011 | [4] 0.121 | doramapimod 0.035 | ispinesib -0.079 | bafetinib 0.017 | [5] -0.082 | nilotinib 0.055 | [6] -0.008 | dasatinib 0.009 | [7] 0.125 | [8] -0.045 | [9] -0.087 | tipifarnib 0.028 | mubritinib 0.026

HOMER1 (UniProt Q86YM7)
UniProt Q86YM7, sequence (Q86YM7 whole entry, looked up): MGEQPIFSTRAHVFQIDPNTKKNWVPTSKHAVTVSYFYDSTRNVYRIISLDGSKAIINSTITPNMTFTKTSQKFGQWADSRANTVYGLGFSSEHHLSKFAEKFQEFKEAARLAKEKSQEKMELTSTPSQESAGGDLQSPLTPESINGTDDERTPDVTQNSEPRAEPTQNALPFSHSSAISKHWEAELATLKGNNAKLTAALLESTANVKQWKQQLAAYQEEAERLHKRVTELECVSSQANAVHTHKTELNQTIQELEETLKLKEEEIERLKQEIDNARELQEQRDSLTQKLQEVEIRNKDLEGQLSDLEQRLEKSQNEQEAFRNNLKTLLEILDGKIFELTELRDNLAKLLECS
inactive: [1] -0.011 | crizotinib -0.015 | [2] 0.071 | [3] -0.014 | duvelisib 0.024 | gandotinib -0.068 | tozasertib 0.046 | [4] -0.002 | doramapimod 0.027 | ispinesib 0.083 | bafetinib -0.016 | [5] -0.002 | nilotinib -0.02 | [6] 0.046 | dasatinib -0.054 | [7] -0.008 | [8] 0.003 | [9] 0.117 | tipifarnib -0.031 | mubritinib 0.089

GOLPH3 (UniProt Q9H4A6)
UniProt Q9H4A6, sequence (Q9H4A6 whole entry, looked up): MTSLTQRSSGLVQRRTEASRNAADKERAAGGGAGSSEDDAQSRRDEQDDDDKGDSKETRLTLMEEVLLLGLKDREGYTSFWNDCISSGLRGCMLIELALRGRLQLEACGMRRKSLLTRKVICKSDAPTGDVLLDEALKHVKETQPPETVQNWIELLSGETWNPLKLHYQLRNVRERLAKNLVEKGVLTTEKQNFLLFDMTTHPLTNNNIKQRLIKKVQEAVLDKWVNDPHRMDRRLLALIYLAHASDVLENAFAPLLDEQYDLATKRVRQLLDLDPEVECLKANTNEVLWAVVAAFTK
active: ispinesib 0.379
inactive: [1] -0.028 | crizotinib 0.176 | [2] 0.006 | [3] -0.038 | duvelisib 0.047 | gandotinib -0.112 | tozasertib 0.024 | [4] 0.012 | doramapimod -0.011 | bafetinib 0.074 | [5] 0.032 | nilotinib -0.021 | [6] -0.015 | dasatinib -0.123 | [7] -0.013 | [8] 0.02 | [9] -0.013 | tipifarnib -0.028 | mubritinib 0.07

GHDC (UniProt Q8N2G8)
UniProt Q8N2G8, sequence (Q8N2G8 whole entry, looked up): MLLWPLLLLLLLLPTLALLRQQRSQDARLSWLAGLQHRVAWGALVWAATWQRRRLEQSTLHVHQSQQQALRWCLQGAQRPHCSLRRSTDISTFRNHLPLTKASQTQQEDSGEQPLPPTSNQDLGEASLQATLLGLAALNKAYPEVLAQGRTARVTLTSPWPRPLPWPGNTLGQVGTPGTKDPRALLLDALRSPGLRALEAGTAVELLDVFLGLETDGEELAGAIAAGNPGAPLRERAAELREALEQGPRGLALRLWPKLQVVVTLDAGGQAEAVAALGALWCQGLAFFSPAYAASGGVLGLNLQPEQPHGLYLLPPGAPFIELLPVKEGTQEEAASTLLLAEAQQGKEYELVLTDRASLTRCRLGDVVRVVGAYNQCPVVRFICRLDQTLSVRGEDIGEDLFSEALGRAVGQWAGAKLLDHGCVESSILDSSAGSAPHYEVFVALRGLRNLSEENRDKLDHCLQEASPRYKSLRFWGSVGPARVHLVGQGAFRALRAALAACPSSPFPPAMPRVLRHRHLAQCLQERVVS
inactive: [1] 0.041 | crizotinib -0.02 | [2] 0.021 | [3] -0.074 | duvelisib 0.043 | gandotinib 0.002 | tozasertib -0.01 | [4] -0.039 | doramapimod -0.041 | ispinesib -0.132 | bafetinib -0.165 | [5] 0.018 | nilotinib 0.036 | [6] -0.001 | dasatinib 0.027 | [7] -0.011 | [8] 0.045 | [9] 0.012 | tipifarnib 0.146 | mubritinib 0.01

GGT7 (UniProt Q9UJ14)
UniProt Q9UJ14, sequence (Q9UJ14 whole entry, looked up): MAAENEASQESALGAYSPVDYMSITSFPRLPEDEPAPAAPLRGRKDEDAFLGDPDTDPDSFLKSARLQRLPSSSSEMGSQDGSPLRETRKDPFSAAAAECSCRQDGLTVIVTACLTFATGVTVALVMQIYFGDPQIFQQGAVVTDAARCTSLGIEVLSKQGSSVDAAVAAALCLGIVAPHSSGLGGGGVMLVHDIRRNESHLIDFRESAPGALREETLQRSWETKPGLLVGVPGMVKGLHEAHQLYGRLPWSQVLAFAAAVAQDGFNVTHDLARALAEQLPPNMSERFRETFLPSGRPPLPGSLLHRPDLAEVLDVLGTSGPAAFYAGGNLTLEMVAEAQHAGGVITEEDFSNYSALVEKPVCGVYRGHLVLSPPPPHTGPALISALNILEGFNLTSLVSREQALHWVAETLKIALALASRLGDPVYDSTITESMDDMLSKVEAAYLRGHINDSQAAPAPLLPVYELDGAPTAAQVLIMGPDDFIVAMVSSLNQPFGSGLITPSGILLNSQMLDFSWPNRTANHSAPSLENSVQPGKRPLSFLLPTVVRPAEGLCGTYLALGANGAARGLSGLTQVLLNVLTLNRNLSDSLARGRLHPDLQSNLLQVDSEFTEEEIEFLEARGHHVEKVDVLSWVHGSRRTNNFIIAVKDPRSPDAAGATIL
inactive: [1] 0.035 | crizotinib 0.013 | [2] -0.128 | [3] 0.013 | duvelisib -0.045 | gandotinib -0.03 | tozasertib -0.049 | [4] -0.091 | doramapimod 0.023 | ispinesib -0.032 | bafetinib -0.081 | [5] -0.038 | nilotinib 0.026 | [6] 0.015 | dasatinib -0.02 | [7] -0.03 | [8] 0.063 | [9] 0.018 | tipifarnib 0.001 | mubritinib 0.021

GABARAPL1 isoform 2 (UniProt Q9H0R8)
UniProt Q9H0R8, sequence (Q9H0R8 whole entry, looked up): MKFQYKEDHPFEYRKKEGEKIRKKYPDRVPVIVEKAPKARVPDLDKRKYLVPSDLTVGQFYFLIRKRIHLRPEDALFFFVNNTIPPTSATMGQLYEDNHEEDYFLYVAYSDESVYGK
active: crizotinib -0.344 | ispinesib -0.315
inactive: [1] 0.105 | [2] 0.048 | [3] -0.045 | duvelisib 0.057 | gandotinib 0.078 | tozasertib -0.008 | [4] 0.026 | doramapimod -0.034 | bafetinib -0.171 | [5] 0.006 | nilotinib -0.05 | [6] -0.028 | dasatinib -0.031 | [7] 0.017 | [8] -0.016 | [9] 0.003 | tipifarnib -0.075 | mubritinib 0.044

IFRD1 (UniProt O00458)
inactive: [1] 0.347 | crizotinib 0.004 | [3] 0.013 | duvelisib 0.002 | gandotinib 0.104 | tozasertib 0.035 | [4] -0.003 | doramapimod 0 | ispinesib -0.006 | bafetinib 0.118 | [5] -0.031 | nilotinib 0.165 | [6] 0.056 | dasatinib 0.071 | [7] 0.202 | [8] -0.011 | [9] -0.005 | tipifarnib 0.001 | mubritinib 0.1
active: [2] 0.37

GLA (UniProt P06280)
inactive: [1] -0.033 | crizotinib -0.205 | [2] -0.019 | [3] 0.018 | duvelisib -0.027 | gandotinib -0.066 | tozasertib -0.03 | [4] 0.034 | doramapimod -0.036 | ispinesib -0.148 | [5] -0.051 | nilotinib 0.021 | [6] -0.007 | dasatinib -0.039 | [7] -0.04 | [8] 0.005 | [9] 0.03 | tipifarnib 0.064 | mubritinib 0.035
active: bafetinib -0.529

FDXR isoform 7 (UniProt P22570)
UniProt P22570, sequence (P22570 whole entry, looked up): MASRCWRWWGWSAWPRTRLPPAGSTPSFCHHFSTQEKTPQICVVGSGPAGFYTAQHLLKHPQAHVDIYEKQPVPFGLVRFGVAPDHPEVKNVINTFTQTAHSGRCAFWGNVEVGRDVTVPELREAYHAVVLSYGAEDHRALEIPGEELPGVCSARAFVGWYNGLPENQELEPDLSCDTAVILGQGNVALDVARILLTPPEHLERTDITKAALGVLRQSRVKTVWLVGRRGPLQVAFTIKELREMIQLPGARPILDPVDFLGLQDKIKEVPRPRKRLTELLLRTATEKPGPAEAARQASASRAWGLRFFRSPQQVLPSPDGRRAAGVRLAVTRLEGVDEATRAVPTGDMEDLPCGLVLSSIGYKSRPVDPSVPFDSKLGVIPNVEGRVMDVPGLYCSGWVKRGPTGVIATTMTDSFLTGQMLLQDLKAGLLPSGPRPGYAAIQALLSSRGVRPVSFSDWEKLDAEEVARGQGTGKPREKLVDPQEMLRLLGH
inactive: [1] 0.038 | crizotinib -0.036 | [2] 0.117 | [3] -0.01 | duvelisib 0.11 | gandotinib -0.064 | tozasertib -0.105 | [4] 0.023 | doramapimod -0.013 | ispinesib -0.138 | bafetinib -0.012 | [5] -0.162 | nilotinib -0.031 | [6] -0.015 | dasatinib -0.245 | [7] -0.042 | [8] -0.023 | [9] 0.038 | tipifarnib -0.002
active: mubritinib -0.643

HDHD2 (UniProt Q9H0R4)
inactive: [1] -0.11 | crizotinib -0.031 | [2] -0.01 | [3] 0.001 | duvelisib -0.019 | gandotinib 0 | tozasertib -0.039 | [4] -0.023 | doramapimod -0.081 | ispinesib 0.004 | bafetinib 0.068 | [5] 0.018 | nilotinib 0.024 | [6] -0.04 | dasatinib 0.042 | [7] 0.006 | [8] 0.019 | [9] 0.028 | tipifarnib -0.011 | mubritinib 0.045

ICAM1 (UniProt P05362)
inactive: [1] 0.052 | crizotinib 0.142 | [2] 0.026 | [3] -0.069 | duvelisib 0.024 | gandotinib -0.134 | tozasertib -0.062 | [4] -0.054 | doramapimod -0.012 | ispinesib 0.121 | bafetinib 0.031 | [5] -0.024 | nilotinib 0.055 | [6] 0.051 | dasatinib -0.01 | [7] -0.019 | [8] 0.048 | [9] -0.006 | tipifarnib 0.019 | mubritinib 0.046

GPAT4 (UniProt Q86UL3)
inactive: [1] 0.15 | [2] 0.066 | [3] -0.071 | duvelisib 0.017 | gandotinib -0.009 | tozasertib 0.063 | [4] 0.061 | doramapimod -0.063 | ispinesib 0.194 | bafetinib -0.138 | [5] -0.028 | nilotinib -0.047 | [6] 0.049 | dasatinib -0.024 | [7] -0.009 | [8] 0.093 | [9] -0.018 | tipifarnib -0.069 | mubritinib -0.008
active: crizotinib 0.287

GALK1 isoform 2 (UniProt P51570)
UniProt P51570, sequence (P51570 whole entry, looked up): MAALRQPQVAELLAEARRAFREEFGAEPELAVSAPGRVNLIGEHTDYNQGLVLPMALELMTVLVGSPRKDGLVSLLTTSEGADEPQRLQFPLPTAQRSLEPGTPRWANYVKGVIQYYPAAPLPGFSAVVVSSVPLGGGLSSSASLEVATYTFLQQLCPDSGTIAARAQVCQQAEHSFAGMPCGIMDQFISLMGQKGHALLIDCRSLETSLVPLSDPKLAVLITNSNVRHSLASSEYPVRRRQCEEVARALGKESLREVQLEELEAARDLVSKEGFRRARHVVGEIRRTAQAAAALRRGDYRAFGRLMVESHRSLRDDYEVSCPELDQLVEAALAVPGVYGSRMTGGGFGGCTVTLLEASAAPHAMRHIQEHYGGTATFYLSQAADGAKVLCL
inactive: [1] -0.1 | crizotinib -0.041 | [2] 0.037 | [3] -0.088 | duvelisib -0.021 | gandotinib -0.087 | tozasertib -0.013 | [4] 0.056 | doramapimod 0.012 | ispinesib 0.078 | bafetinib 0.061 | [5] 0.062 | nilotinib -0.018 | [6] -0.001 | dasatinib -0.043 | [7] -0.015 | [8] 0.055 | [9] -0.084 | tipifarnib -0.136 | mubritinib 0.01
